Among the data in PubChem BioAssay (NCATS) are Potency, max response and outcome values, retold here.

Holding throughout (experiment): Cytotoxic Profiling of Annotated Libraries Using Quantitative High-Throughput Screening (AID 1296008); also: nearly all actives have a fitted effect of over 60% in size
Holding throughout (settings): Five cell lines viability, CellTiter-Glo ATP luminescence, 48-72 h; max response: hits give low values

Test [1] concerns CRL-7250. The procedure, abridged: (§1)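 Cells exposed to compounds for 48 or 72 hr at 37 degrees Celsius. Viability read as ATP-coupled luminescence with CellTiter-Glo after 10 min at room temperature.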
In test [2] the test system is HEK293. In outline: as §1
The test system of test [3] is HaCat. The procedure, abridged: as §1
Test [4] deals with KB-3-1. In outline: as §1
For test [5], the system named is NIH3T3. In outline: as §1

Structures are written as SMILES. Records with an inconclusive call do not appear. Unmarked numbers belong to inactive results. Active and inactive are the calls of the source. Calls follow the shape of the dose curve; as a rule, active = well fitted inhibition curve with a large enough effect; inconclusive = small, poorly fitted or top-dose-only effect; inactive = flat fitted curve, though single readings scatter.
% is scaled to controls: 0 for no effect and ±100 for the full control effect; potency is read from the fitted curve at half-maximal effect.

Consider `Cc1onc(C(=O)N2CCN(C(c3ccc(Cl)cc3)c3ccc(Cl)cc3)CC2)c1[N+](=O)[O-]`, for which the figures for the Potency in test [1], in test [2] and in test [5] were 580 nM (active), 820 nM (active) and 731 nM (active), respectively. For the same compound, the max response in test [3] was 0.662%; in test [4], -21.9%.
Turning to `OCC(CO[C@@H]1O[C@H](CO)[C@@H](O)[C@H](O)[C@H]1O)c1ccc2c(c1)OCO2` (stereo not given in full), the max response in test [1] is 0.071%; in test [2], -1.28%; in test [3], 1.18%; in test [4] it was -7.72%; in test [5], -0.622%.
For `CC1CCC23COC(=O)C2=CC(O)CC3C1(C)CCC1=CC(O)OC1=O` (stereo not given), the max response is -0.17% in test [1], 1.91% in test [2], -7.3% in test [3] and 0.229% in test [5]. Besides, the result in test [4] was inactive.
For `O=C1NC(Cc2ccccc2)C(=O)N2CCCC12` (stereo not given), the call in test [1] was inactive. Moreover, the max response in test [2] was -1.73%; in test [3], 2.36%; in test [4], 9.71%; in test [5], -0.863%.
Take `COc1c2c(cc3c1-c1c(cc4c(c1OC)OCO4)CC(C)C(C)C3)OCO2` (stereo not given): the max response is 1.23% in test [1]; -21.6% in test [2]; -1.94% in test [3]; -8.19% in test [4]; -11.8% in test [5].
In the same order, the values of `C=CC(C)(C)c1[nH]c2ccccc2c1C[C@@H]1NC(=O)[C@H](Cc2c[nH]c3ccccc23)NC1=O` are 3.43%, -1.95%, -3.54%, 3.66% and 0.0013%.
As for `CC12CCC3c4ccc(OC5OC(C(=O)O)C(O)C(O)C5O)cc4CCC3C1CCC2O` (stereo not given), the outcome in test [1] and in test [4] was inactive. The max response is 3.31% in test [2], 0.389% in test [3] and 3.14% in test [5].
